Assay outcomes: PubChem BioAssay, National Center for Advancing Translational Sciences (NCATS)
GLP1R cytotox: qHTS of GLP-1 Receptor Inverse Agonists: Cytotox Screen; HEK293 cAMP-luciferase reporter cells, luminescence, 24 h; Potency, µM (series often up to 38.3 µM), for inactives: top-dose activity change, negative = inhibition, usual class: inhibitors; 410,000 tested, 0.13% active;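 also: loss of luciferase light is scored as toxicity; potency is read from the fitted curve at half-maximal effect; % is scaled to controls: 0 for no effect and ±100 for the full control effect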
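MLSMR compounds, 24 hr on cells at 37 deg C/5% CO2; luminescence after luciferase reagent (12 min RT). Inhibition counted as the undesired cytotoxic outcome.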
IDH1 R132H inh: qHTS for Inhibitors of mutant isocitrate dehydrogenase 1 (IDH1): qHTS; Isocitrate dehydrogenase [NADP] cytoplasmic (Homo sapiens), O75874; IDH1-R132H enzyme, NADPH consumption, diaphorase/resazurin fluorescence; Potency, µM (doses to about 76.6 µM), for inactives: at the highest dose activity change, negative = inhibition, most hits filed as inhibitors; 390,000 tested, 0.093% active; AID 602179, 2012; also: potency is read from the fitted curve at half-maximal effect; % is scaled to controls: 0 for no effect and ±100 for the full control effect; nearly all actives have a fitted effect of over 65% in size
Target sequence (O75874 whole entry R132H, stated change not applied): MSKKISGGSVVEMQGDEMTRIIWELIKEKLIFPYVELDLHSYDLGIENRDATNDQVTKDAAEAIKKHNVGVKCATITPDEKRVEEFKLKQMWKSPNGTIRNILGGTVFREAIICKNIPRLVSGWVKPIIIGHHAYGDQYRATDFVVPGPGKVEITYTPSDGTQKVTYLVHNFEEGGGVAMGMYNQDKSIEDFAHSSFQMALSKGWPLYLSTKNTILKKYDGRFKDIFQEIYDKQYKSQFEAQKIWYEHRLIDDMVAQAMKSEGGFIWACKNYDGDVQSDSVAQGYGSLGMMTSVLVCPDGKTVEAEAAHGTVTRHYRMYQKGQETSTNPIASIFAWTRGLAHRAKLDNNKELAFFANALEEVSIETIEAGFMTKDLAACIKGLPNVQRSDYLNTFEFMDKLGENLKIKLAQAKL
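IDH1-R132H (0.5 ug/mL) preincubated 30 min with compound, then NADPH (0.016 mM) and alpha-KG (2 mM) added; 80 min at RT, pH 7.5. Remaining NADPH coupled via diaphorase/resazurin to fluorescence (540/590 nm); concentration-response curves normalized to no-enzyme control.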
GLP-1R inv ag: qHTS of GLP-1 Receptor Inverse Agonists (Inhibition Mode); Glucagon-like peptide 1 receptor (Homo sapiens), P43220; HEK293 GLP-1R CRE-luciferase, luminescence, 24 h; GLP-1R form is constitutively active; Potency, µM (series often up to 38.3 µM), without a hit: top-dose activity change, negative = inhibition, actives largely listed as inhibitors; 410,000 tested, 1.6% active; AID 624417, 2012; also: potency is read from the fitted curve at half-maximal effect; % is scaled to controls: 0 for no effect and ±100 for the full control effect; nearly all actives have a fitted effect of over 55% in size
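Cells are plated, allowed 12 hours at 37 deg C, then treated with compounds for 24 hr before luciferase detection reagent is added and luminescence is read after 12 min at room temperature. The HEK293 line carries constitutively active GLP-1R with a cAMP-responsive reporter.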
LDHA block: qHTS assay for inhibitors of human lactate dehydrogenase; L-lactate dehydrogenase A chain (Homo sapiens), P00338; purified LDHA, NADH/diaphorase-resazurin fluorescence; stronger effect = lower value; activity change, % (values are at about 110 or 230 µM); AID 1347041, 2019; 480,000 tested, 0.15% active; in the data active = activity change below about -30%; inconclusive = mostly about -25% to -30%;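 also: plate controls were DMSO wells for no effect and wells without enzyme for full effect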
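LDH5 2 nM; NADH 0.06 mM, pyruvate 0.2 mM; 200 mM Tris pH 7.4, EDTA, Tween-20; 5 min RT. Detection: diaphorase 0.133 mg/mL + resazurin 37 µM, fluorescence ex540/em590 at 0 and 20 min; normalized to enzyme-free and DMSO wells.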
GLP-1R agonist: qHTS of GLP-1 Receptor Agonists; 380,000 tested, 0.007% active; Potency, µM (doses to about 45.6 µM), without a hit: at the highest dose activation, usual class: activators; HEK293 GLP-1R CRE-luciferase, luminescence, 4-6 h; cells express a hypersensitive GLP-1R form; also: potency is read from the fitted curve at half-maximal effect; % of control where 0% means no effect
PTHR1 agonist: qHTS for PTHR1 Agonists: Primary Screen | 410,000 tested, 0.075% active | HEK293 GP2 PTHR1 cells, GloSensor cAMP luminescence, 1 h | Parathyroid hormone/parathyroid hormone-related peptide receptor (Homo sapiens), Q03431 | Potency, µM (highest dose often 115 µM), without a hit: at the top dose activation, actives largely listed as activators | AID 743266, 2014; also: potency is read from the fitted curve at half-maximal effect; nearly all actives have a fitted effect of over 55% in size
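HEK-293-derived GP2 cells expressing PTHR1 and a GloSensor cAMP reporter, 3,000/well, plated overnight, given luciferin plus IBMX (each 0.5 mM as added) for 1 h at 37 °C, then compound for 1 h at 37 °C. Luminescence was read after 15 min at room temperature.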
An asterisk follows results filed as active; i = inactive; ? = inconclusive; . = no result given; [ ] = dose if it differs, or a comment. This is a sample that favours compounds with a hit; in the whole collection about 1.7% have one here. Unless noted, calls follow the shape of the dose curve; as a rule, active = well fitted curve in the direction sought with a large enough effect; inconclusive = small, poorly fitted or top-dose-only effect, or another doubt; inactive = no such curve, though single readings can be large; an effect the other way counts as inactive or inconclusive.

SMILES	GLP1R cytotox	IDH1 R132H inh	GLP-1R inv ag	LDHA block	GLP-1R agonist	PTHR1 agonist
CCc1cc(C(=O)NNC(=S)NC(=O)c2ccccc2)cs1	.	.	.	2	.	.
COc1ccc(CN2CCN(Cc3ccco3)CC2)cc1	-2%	12%	-19%	-25	2%	-38%
CCCCCSc1nc2c(c(=O)[nH]c(=O)n2C)n1CC(O)COc1ccc(CC)cc1 (stereo unspecified)	.	.	.	4	.	.
CCN(CC)S(=O)(=O)c1cccc(C(=O)OCc2nc3ccccc3nc2C)c1	.	.	.	6	.	.
COc1ccccc1-c1c(C)oc2cc(OCC=C(C)C)ccc2c1=O	.	.	.	1	.	.
Fc1ccccc1CNC(=S)NC1CC2CCC1C2 (stereo unspecified)	.	.	.	-1	.	.
Cc1cc(C)c(-c2csc(NC(=O)/C=C/c3cccs3)n2)c(C)c1	17%	-1%	3.2µM*	-4	-19%	-13%
Cc1ccc2nc(N3C(=O)CNC3=S)sc2c1	?	9%	?	-11	11%	-16%
CCCC(=O)Nc1ccc2c(c1)c1ccccc1n2CC	6%	7%	-19%	-13	1%	-25%
COc1ccc(C(=O)N/N=C/c2sc3ccccc3c2O)cc1	?	6%	1.6µM*	8	-1%	-9%
O=C(c1noc2c1CCCC2)N1CCc2c([nH]c3ccccc23)C1c1ccccn1 (stereo unspecified)	3%	-3%	-19%	2	11%	-1%
Cc1ccc(C)c(S(=O)(=O)N2CCCC2CNC(=O)C(=O)Nc2ccccc2)c1 (stereo unspecified)	2%	-4%	?	-10	-1%	-30%
CCOC(=O)c1cc(-c2ccccc2)n(-c2cccc(C(=O)Nc3ccc(OCC)cc3)c2)c1C	4%	-13%	5µM*	-5	.	-7%
Cc1ccc(/C=N/Nc2ccc(F)cc2F)s1	-14%	0%	5µM*	3	1%	-42%
CCc1ccc(NC(=O)CCc2ccc(C)o2)cc1	-10%	-3%	?	0	-2%	17%
CN(C)CC(=O)Nc1ccc(Oc2ccc(Cl)cc2)cc1	9%	2%	5µM*	-14	15%	-2%
CCCCNC(=O)C1C(c2ccccc2)=Nc2ccccc2N1C(=O)c1ccc(C(F)(F)F)cc1 (stereo unspecified)	-10%	.	?	-2	.	-28%
CC1C/C(=C/c2ccncc2)C(=O)/C(=C/c2ccncc2)C1 (stereo unspecified)	?	?	?	-2	-9%	-96%
O=C1/C(=C/c2ccc(N3CCOCC3)o2)SC(=Nc2ccccc2)N1CCc1c[nH]c2ccccc12	?	-2%	1.1µM*	4	-53%	-58%
CCc1ccc(NC(=O)CCc2ccc(CC)o2)cc1	-21%	5%	10µM*	2	-2%	-29%
Brc1ccc(OCCSc2nc3ccccc3o2)cc1	.	.	.	-1	.	.
CCC(COC)NCc1cn(-c2ccc(OC)cc2)nc1-c1cccc(F)c1 (stereo unspecified)	?	8%	4.5µM*	-1	4%	?
Cc1ccc(C(=O)N(Cc2ccccc2)C(C)(C)C)cc1C	-2%	6%	7.1µM*	-3	0%	i
O=C(COc1ccc(C(=O)c2ccccc2)cc1)NC1CCCCCC1	-13%	3%	8.9µM*	-3	1%	-54%
CCN(CC)CCN(C(=O)c1ccc2c(c1)OCCO2)c1nc2cc(C)cc(C)c2s1	15%	3%	11µM*	0	-4%	-27%
SMILES	GLP1R cytotox	IDH1 R132H inh	GLP-1R inv ag	LDHA block	GLP-1R agonist	PTHR1 agonist
COc1ccc(C(CNC(=O)COc2ccc(Br)cc2F)N2CCCC2)cc1 (stereo unspecified)	8%	5%	13µM*	-1	5%	-19%
CC(C)n1c(NCCO)nc2ccccc21	-1%[7.66 µM]	-3%	-13%[7.66 µM]	-5	8%	-19%
CC1Nc2ncnc(N3CCN(c4ccccc4)CC3)c2N(Cc2ccc(Cl)cc2)C1=O (stereo unspecified)	-56%	-6%	10µM*	-1	0%	-19%
CC1CCCCC1NC(=S)NC(=O)c1cccs1 (stereo unspecified)	?	7%	8.9µM*	-1	6%	-70%
Cc1ccn2c(Nc3ccccc3C)c(-c3ccc(N4CCOCC4)cc3)nc2c1	-10%	13%	13µM*	-4	.	-2%
O=S(=O)(c1ccc(F)cc1)N(Cc1nc(-c2ccccc2)no1)C1CCCCC1	4%	-5%	?	-9	.	-2%
COc1ccc(CC(=O)N2CCC(Nc3nc4ccccc4n3Cc3ccc(F)cc3)CC2)cc1	-17%	0%	8.9µM*	2	-8%	-5%
CC1(C)Nc2ccc(O)cc2-c2c1ssc2=S	?	4%	4%	21	-5%	i
Cc1ccc2c(CC(=O)Nc3ccc(S(=O)(=O)N4CCCC(C)C4)cc3)coc2c1 (stereo unspecified)	-19%	-15%	10µM*	3	.	-9%
CCN(CC)C(=O)CSc1nc2cc(S(=O)(=O)N(C)C)ccc2o1	.	.	.	-2	.	.
CC(=O)Nc1cccc(C(=O)N2CCN(S(=O)(=O)c3ccc(C4CCCCC4)cc3)CC2)c1	-16%	-8%	5µM*	2	10%	-27%
CC1CN(c2ccc([N+](=O)[O-])c(NCCOc3ccc(Cl)cc3)c2)CC(C)N1 (stereo unspecified)	-10%	-1%	10µM*	3	-1%	i
CCOc1ccc(OCC)c(S(=O)(=O)NCCOC23CC4CC(CC(C4)C2)C3)c1	-13%	2%	4µM*	-5	0%	-18%
Cc1ccc(S(=O)(=O)NCC(c2ccccc2)N2CCCCC2)cc1 (stereo unspecified)	7%	3%	10µM*	-4	6%	i
CN1CCCC(C)(C(=O)Nc2cccc(Oc3ccccc3)c2)C1 (stereo unspecified)	12%	.	13µM*	-5	3%	-1%
CCOC(=O)C1Nc2ccccc2C2C(O)C(O)CC12 (stereo unspecified)	7.1µM*	12%	17%	10	4%	-32%
Cc1ccc(N2C(=O)N(CC(=O)Nc3ccc(F)c(F)c3)C(=O)C2C)cc1 (stereo unspecified)	2%	6%	?	-2	-14%	-21%
O=C(NNC(=O)c1cc(-c2ccccc2)nc2ccccc12)Nc1cccc(Cl)c1	2%	-7%	13µM*	-5	-32%	-16%
NC(=O)[C@H]1CC2(CC(c3cccc(NC(=O)COc4ccc(Cl)cc4)c3)=NO2)CN1C(=O)CC(c1ccccc1)c1ccccc1 (stereo partly specified)	2%	-12%[38.3 µM]	10µM*	-4	-4%	i
